What all share (test): DAPPL (digital affinity profiling via proximity ligation, sequencing); 10 mM Tris-HCl pH 7.5, 50 mM NaCl, 1 mM DTT, 4% glycerol, room temperature, 30 min; GST-TFs on glutathione beads, 16-mer random dsDNA library, 0.1% formaldehyde crosslink after washing; high values mean tight binding
One assay concerns the target T1, FEV (Homo sapiens, UniProt Q99581 1-238).
T1 sequence: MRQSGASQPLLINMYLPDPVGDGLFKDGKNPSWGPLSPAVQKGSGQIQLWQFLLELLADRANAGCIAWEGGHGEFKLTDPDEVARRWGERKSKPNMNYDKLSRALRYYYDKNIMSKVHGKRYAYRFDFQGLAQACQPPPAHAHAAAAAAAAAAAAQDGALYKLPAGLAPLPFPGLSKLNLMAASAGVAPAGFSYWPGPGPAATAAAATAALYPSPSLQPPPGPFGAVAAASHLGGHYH
The settings on record: protein: recombinant; tags: N-terminal GST; dsDNA, one strand shown. The method, boiled down: (§1)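 Human transcription factors were made in yeast as GST fusions, captured on glutathione beads and barcoded with DNA. With a tag-only sample included, the pool was incubated with 200 nmole of a random double-stranded 16-mer DNA library in Tris/NaCl/DTT/glycerol buffer at room temperature for 30 min, then crosslinked with 0.1% formaldehyde after washing, ligated by proximity, amplified and sequenced. For binding signal, each hexamer's read frequency for a factor is divided by its frequency for the tag-only sample.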

In the next assay the target is ETV5 (Homo sapiens, UniProt P41161 1-510). The settings on record: protein: recombinant; tags: N-terminal GST; dsDNA, one strand shown. The method, boiled down:
as §1

In another assay the target is HSF1 (Homo sapiens, UniProt Q00613 1-529). The settings on record: protein: recombinant; tags: N-terminal GST; chain copies: 3; dsDNA, one strand shown. The method, boiled down:
as §1

For a further assay, the target named is T2, SPIC (Homo sapiens, UniProt Q8N5J4 1-248).
T2 sequence: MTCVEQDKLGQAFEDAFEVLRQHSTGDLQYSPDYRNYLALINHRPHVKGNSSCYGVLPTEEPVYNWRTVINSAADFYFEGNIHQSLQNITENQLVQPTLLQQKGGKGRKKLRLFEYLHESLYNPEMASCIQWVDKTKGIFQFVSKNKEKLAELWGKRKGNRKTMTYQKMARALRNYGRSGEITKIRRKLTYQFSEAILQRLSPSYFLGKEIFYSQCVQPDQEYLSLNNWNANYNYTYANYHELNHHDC
The settings on record: protein: recombinant; tags: N-terminal GST; dsDNA, one strand shown. In outline: as §1

A further assay concerns the target ELF4 (Homo sapiens, UniProt Q99607 1-663). The settings on record: protein: recombinant; tags: N-terminal GST; dsDNA, one strand shown. The method, boiled down:
as §1

The next assay addresses T3, ELK4 (Homo sapiens, UniProt P28324-2 1-405).
T3 sequence: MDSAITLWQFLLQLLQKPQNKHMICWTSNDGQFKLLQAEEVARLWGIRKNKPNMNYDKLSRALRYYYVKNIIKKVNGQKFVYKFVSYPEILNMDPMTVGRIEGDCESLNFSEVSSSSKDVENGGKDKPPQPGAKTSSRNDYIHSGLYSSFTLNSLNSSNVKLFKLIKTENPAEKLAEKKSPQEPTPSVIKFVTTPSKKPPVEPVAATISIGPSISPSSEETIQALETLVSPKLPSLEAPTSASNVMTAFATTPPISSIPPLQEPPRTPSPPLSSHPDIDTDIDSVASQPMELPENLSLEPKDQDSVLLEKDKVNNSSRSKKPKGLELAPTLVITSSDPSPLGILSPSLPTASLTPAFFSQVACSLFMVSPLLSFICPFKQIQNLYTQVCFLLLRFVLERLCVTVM
The settings on record: protein: recombinant; tags: N-terminal GST; dsDNA, one strand shown. In outline:
as §1

The target in a further assay is T4, ETV2 (Homo sapiens, UniProt O00321 1-342).
T4 sequence: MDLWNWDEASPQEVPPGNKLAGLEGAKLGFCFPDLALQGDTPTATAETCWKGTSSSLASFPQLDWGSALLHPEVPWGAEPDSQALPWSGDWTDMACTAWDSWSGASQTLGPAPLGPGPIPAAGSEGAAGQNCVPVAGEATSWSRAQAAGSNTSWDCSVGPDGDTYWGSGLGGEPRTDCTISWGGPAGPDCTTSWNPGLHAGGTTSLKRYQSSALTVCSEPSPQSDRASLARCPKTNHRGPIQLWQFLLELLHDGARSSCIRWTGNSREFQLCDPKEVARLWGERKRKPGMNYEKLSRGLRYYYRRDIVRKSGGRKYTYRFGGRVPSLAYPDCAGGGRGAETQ
The settings on record: protein: recombinant; tags: N-terminal GST; dsDNA, one strand shown. In outline:
as §1

For another assay, the target named is T5, ELF3 (Homo sapiens, UniProt P78545 1-371).
T5 sequence: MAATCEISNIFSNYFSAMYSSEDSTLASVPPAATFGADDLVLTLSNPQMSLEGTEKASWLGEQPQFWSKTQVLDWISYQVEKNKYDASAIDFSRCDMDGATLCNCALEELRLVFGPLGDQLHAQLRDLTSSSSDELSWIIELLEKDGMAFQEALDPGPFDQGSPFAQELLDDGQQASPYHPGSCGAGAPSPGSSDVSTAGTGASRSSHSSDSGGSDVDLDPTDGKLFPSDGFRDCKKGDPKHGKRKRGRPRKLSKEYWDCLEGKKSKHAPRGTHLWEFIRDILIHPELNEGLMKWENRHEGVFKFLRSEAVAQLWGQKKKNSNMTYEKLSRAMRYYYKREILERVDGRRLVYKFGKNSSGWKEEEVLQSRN
The settings on record: protein: recombinant; tags: N-terminal GST; dsDNA, one strand shown. In outline: as §1

For another assay, the target named is CRX (Homo sapiens, UniProt O43186 1-299). The settings on record: protein: recombinant; tags: N-terminal GST; dsDNA, one strand shown. In outline:
as §1

For a further assay, the target named is ETV1 (Homo sapiens, UniProt P50549 1-477). The settings on record: protein: recombinant; tags: N-terminal GST; dsDNA, one strand shown. The method, boiled down:
as §1

The target of the next assay is T6, ERF (Homo sapiens, UniProt P50548 1-548).
T6 sequence: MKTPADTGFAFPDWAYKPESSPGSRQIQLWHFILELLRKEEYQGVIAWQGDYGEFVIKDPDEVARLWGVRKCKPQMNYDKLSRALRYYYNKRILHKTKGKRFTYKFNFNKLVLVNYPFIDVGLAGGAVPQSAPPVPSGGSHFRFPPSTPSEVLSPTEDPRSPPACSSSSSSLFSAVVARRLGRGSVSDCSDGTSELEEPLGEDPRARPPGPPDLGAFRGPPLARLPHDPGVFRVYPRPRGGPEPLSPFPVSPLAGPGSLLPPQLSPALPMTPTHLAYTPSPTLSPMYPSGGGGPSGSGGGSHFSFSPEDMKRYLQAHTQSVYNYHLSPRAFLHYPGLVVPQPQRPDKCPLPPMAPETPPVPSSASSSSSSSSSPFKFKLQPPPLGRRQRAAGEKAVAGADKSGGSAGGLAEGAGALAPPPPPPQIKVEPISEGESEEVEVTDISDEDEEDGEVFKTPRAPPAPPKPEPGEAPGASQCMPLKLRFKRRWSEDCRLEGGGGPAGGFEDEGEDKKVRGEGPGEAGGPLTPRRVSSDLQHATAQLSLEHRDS
The settings on record: protein: recombinant; tags: N-terminal GST; dsDNA, one strand shown. In outline:
as §1

Another assay deals with T7, ETV3L (Homo sapiens, UniProt Q6ZN32 1-361).
T7 sequence: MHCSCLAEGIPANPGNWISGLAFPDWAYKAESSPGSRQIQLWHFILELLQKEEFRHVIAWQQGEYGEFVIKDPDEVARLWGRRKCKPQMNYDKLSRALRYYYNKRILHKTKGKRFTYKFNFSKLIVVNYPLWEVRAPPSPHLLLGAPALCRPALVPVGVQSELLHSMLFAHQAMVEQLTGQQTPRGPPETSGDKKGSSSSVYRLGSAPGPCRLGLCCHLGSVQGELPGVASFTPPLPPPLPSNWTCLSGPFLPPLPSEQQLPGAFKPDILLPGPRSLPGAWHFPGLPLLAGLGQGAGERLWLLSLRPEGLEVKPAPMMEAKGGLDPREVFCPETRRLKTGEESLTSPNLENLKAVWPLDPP
The settings on record: protein: recombinant; tags: N-terminal GST; dsDNA, one strand shown. The method, boiled down: as §1

Another assay deals with T8, ETS2 (Homo sapiens, UniProt P15036 1-469).
T8 sequence: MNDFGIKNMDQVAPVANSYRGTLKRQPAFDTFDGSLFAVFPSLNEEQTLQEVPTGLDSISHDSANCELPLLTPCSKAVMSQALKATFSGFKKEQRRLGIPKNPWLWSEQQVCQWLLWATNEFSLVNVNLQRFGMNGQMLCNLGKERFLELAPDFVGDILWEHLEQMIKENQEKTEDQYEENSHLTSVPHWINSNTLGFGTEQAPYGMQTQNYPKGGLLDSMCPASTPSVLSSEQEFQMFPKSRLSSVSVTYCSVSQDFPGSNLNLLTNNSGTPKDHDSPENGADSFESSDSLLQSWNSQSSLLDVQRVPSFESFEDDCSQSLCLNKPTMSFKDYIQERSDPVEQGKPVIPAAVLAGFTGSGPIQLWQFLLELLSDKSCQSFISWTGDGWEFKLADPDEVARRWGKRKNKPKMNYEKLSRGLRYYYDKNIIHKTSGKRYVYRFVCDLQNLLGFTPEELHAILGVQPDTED
The settings on record: protein: recombinant; tags: N-terminal GST; dsDNA, one strand shown. In outline:
as §1

Another assay has as its target T9, SPDEF (Homo sapiens, UniProt O95238 1-335).
T9 sequence: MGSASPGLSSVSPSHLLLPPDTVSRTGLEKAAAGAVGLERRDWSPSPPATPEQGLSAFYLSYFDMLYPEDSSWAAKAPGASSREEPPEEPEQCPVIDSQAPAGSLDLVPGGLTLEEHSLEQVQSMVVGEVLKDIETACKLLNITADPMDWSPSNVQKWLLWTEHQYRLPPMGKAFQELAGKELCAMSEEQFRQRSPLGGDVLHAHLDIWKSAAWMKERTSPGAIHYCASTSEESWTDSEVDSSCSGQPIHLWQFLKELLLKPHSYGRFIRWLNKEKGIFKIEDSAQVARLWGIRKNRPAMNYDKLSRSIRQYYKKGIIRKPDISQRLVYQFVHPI
The settings on record: protein: recombinant; tags: N-terminal GST; dsDNA, one strand shown. In outline:
as §1

A further assay addresses T10, ETV7 (Homo sapiens, UniProt Q9Y603 1-341).
T10 sequence: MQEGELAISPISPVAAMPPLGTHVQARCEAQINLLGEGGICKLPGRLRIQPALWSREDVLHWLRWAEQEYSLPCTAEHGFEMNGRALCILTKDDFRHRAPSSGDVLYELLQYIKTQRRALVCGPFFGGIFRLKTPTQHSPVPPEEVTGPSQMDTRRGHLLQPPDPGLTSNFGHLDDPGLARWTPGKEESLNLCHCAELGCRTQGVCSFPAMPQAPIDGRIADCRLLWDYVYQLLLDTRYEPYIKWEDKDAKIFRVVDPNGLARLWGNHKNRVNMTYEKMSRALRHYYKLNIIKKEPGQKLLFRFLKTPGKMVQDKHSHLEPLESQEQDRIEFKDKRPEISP
The settings on record: protein: recombinant; tags: N-terminal GST; dsDNA, one strand shown. In outline: as §1

In another assay the target is T11, ELF5 (Homo sapiens, UniProt Q9UKW6-2 1-255).
T11 sequence: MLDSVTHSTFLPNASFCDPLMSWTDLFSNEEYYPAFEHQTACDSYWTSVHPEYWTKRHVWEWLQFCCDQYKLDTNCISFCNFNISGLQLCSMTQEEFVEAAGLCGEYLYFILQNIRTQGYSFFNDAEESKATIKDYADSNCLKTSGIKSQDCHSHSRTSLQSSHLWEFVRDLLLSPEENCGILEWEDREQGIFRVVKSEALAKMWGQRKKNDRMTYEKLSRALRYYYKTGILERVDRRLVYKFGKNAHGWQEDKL
The settings on record: protein: recombinant; tags: N-terminal GST; dsDNA, one strand shown. In outline:
as §1

Another assay addresses T12, ETV3 (Homo sapiens, UniProt P41162-2 1-143).
T12 sequence: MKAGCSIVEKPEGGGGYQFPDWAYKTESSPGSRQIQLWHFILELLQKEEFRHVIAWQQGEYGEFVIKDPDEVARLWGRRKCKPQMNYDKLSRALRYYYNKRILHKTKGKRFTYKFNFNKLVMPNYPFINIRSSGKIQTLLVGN
The settings on record: protein: recombinant; tags: N-terminal GST; dsDNA, one strand shown. The method, boiled down: as §1

The target in a further assay is ETV6 (Homo sapiens, UniProt P41212 1-452). The settings on record: protein: recombinant; tags: N-terminal GST; dsDNA, one strand shown. The method, boiled down:
as §1

Sequence of HSF1 (Q00613 whole entry): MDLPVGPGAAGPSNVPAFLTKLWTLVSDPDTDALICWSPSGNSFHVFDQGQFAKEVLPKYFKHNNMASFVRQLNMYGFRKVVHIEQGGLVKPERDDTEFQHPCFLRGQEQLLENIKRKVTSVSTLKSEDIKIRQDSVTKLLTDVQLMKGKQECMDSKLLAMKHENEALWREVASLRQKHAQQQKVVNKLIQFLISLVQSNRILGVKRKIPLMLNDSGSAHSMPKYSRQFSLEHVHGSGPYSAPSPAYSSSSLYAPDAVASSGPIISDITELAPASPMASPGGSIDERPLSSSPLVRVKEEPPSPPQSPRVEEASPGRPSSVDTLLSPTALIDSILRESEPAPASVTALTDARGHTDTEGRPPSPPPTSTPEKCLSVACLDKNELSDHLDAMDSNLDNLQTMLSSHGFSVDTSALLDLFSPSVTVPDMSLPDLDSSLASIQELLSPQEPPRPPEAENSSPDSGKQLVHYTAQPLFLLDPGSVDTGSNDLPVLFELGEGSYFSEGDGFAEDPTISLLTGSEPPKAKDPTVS
Sequence of ETV5 (P41161 whole entry): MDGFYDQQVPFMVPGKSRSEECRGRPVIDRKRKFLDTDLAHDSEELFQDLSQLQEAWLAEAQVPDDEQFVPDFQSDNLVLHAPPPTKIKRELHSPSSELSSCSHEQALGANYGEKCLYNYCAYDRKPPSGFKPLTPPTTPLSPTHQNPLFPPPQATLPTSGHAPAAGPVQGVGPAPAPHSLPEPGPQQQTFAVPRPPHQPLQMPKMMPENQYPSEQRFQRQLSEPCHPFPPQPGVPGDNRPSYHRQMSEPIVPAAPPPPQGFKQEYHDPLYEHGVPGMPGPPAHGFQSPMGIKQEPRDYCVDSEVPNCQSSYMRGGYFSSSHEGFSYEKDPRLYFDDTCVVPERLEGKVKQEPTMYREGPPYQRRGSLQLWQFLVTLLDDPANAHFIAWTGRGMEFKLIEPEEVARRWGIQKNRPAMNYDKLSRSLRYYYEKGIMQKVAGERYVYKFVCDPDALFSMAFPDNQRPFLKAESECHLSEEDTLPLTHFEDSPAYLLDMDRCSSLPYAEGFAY
Sequence of ETV6 (P41212 whole entry): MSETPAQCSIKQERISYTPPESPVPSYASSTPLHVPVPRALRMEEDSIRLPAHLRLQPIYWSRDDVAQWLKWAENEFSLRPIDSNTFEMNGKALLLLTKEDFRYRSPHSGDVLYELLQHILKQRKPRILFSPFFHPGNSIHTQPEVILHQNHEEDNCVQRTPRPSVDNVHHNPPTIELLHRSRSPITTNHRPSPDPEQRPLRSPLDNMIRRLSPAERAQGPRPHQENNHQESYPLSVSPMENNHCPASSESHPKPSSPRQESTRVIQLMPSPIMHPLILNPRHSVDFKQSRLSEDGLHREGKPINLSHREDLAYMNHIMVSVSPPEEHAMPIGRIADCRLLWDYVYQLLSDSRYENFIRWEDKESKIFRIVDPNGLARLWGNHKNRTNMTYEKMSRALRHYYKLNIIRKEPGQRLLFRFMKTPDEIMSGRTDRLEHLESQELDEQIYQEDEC
Sequence of ELF4 (Q99607 whole entry): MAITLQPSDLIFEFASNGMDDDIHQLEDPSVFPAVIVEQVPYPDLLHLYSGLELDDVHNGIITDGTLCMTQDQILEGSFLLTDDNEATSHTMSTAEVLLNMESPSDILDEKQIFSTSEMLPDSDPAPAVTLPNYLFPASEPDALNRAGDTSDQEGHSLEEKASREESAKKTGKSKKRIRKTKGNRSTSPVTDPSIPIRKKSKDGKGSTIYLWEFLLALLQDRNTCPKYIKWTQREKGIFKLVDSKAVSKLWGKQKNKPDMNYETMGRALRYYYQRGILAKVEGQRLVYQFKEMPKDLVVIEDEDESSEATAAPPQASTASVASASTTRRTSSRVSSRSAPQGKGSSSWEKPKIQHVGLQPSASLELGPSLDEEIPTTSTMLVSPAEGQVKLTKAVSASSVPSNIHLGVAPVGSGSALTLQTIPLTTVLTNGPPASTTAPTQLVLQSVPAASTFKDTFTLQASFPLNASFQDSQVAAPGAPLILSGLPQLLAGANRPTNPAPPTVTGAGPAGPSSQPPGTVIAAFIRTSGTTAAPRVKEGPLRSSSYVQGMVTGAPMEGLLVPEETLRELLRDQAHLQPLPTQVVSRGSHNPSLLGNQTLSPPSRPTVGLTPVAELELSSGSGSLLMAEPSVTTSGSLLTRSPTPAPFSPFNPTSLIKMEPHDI
Sequence of CRX (O43186 whole entry): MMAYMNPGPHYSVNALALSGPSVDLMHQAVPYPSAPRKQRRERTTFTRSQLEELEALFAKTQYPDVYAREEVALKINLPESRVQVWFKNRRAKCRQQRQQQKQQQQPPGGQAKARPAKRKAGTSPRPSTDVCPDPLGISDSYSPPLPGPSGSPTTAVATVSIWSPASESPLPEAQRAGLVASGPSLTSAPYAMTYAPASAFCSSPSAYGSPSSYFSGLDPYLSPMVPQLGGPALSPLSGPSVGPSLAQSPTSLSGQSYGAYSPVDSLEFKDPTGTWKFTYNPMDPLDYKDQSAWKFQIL
Sequence of ETV1 (P50549 whole entry): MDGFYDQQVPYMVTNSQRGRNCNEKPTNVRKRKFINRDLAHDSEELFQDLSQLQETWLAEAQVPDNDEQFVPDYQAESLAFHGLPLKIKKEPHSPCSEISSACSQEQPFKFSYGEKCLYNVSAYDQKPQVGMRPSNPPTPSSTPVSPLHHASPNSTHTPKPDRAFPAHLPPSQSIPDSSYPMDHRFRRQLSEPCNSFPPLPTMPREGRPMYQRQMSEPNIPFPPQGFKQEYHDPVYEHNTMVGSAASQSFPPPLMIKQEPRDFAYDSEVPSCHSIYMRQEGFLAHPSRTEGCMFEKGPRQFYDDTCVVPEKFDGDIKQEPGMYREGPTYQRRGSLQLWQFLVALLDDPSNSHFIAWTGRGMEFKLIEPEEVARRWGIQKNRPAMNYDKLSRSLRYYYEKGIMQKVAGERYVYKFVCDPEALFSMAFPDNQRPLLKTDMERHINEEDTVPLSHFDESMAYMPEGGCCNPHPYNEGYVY

For AAACCC, the binding signal in the assay with FEV is 1.29 fold enrichment (6-mer frequency, TF over GST control); in the assay with ETV5, 1.29 fold enrichment (6-mer frequency, TF over GST control); with HSF1, 1.21 fold enrichment (6-mer frequency, TF over GST control); with SPIC, 1.2 fold enrichment (6-mer frequency, TF over GST control); with ELF4 it was 1.34 fold enrichment (6-mer frequency, TF over GST control); with ELK4, 1.24 fold enrichment (6-mer frequency, TF over GST control). The binding signal is 1.34 fold enrichment (6-mer frequency, TF over GST control) in the assay with ETV2; 1.42 fold enrichment (6-mer frequency, TF over GST control) with ELF3; 1.35 fold enrichment (6-mer frequency, TF over GST control) in the assay with CRX; 1.36 fold enrichment (6-mer frequency, TF over GST control) in the assay with ETV1; 1.28 fold enrichment (6-mer frequency, TF over GST control) with ERF; 1.29 fold enrichment (6-mer frequency, TF over GST control) with ETV3L. Besides, the binding signal with ETS2 was 1.26 fold enrichment (6-mer frequency, TF over GST control); with SPDEF, 1.34 fold enrichment (6-mer frequency, TF over GST control); with ETV7, 1.25 fold enrichment (6-mer frequency, TF over GST control); in the assay with ELF5, 1.31 fold enrichment (6-mer frequency, TF over GST control); with ETV3, 1.29 fold enrichment (6-mer frequency, TF over GST control); in the assay with ETV6, 1.34 fold enrichment (6-mer frequency, TF over GST control).

(Values after article PMC7862700, “An all-to-all approach to the identification of sequence-specific readers for epigenetic DNA modifications on cytosine”.)
